Source: PubChem BioAssay (EPA / NIEHS)
Inconclusive results are not listed. Active and inactive are the calls of the source. The calls were made as follows: active = hit-call score of the fitted dose curve at least 0.9, where 1 is the maximum; inconclusive = response in the unintended direction; inactive = score below 0.9.

Target: human SRC Proto-Oncogene, Non-receptor Tyrosine Kinase (SRC), SRC (gene 6714) (UniProt P12931)
Assay: NVS_ENZ_hSRC: NovaScreen (NVS) Enzymatic Assay for human SRC Proto-Oncogene, Non-receptor Tyrosine Kinase (SRC) (AID 2283223)
Summary of the method: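 Cell-free kinase activity assay with fluorescent substrate, product separated by electrophoretic mobility shift, read 1 h after dosing. Duplicate single point at 25 uM, then concentration-response up to 50 uM; loss of signal versus DMSO.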

Chain of human SRC Proto-Oncogene, Non-receptor Tyrosine Kinase (SRC), SRC (gene 6714) (P12931 whole entry, looked up): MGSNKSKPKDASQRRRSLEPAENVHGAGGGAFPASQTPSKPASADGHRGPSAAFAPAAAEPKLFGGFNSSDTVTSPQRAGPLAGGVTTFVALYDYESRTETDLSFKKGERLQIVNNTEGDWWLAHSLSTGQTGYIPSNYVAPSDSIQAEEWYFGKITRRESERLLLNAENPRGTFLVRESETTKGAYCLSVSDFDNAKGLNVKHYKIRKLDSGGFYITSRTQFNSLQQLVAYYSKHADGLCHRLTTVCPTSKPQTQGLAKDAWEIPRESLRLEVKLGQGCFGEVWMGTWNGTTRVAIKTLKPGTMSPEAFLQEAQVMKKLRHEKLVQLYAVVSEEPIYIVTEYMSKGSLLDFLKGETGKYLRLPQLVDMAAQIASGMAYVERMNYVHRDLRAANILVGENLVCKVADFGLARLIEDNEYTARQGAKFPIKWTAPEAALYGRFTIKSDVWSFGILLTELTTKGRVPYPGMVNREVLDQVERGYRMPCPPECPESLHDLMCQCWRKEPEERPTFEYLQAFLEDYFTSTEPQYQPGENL

| SMILES | outcome |
| --- | --- |
| CCCC1COC(Cn2cncn2)(c2ccc(Cl)cc2Cl)O1 (configuration not stated) | inactive |
| CNC(=S)S | inactive |
